The results in this text go back to ChEMBL document CHEMBL3988442, “University of Dundee, Small-Polar-MMV Screening Library” (2021).

Screen size: about 53,000 compounds; about 900 (1.7%) showed an effect of 50% or more. This is one part of a sample in which strong results are shown more often than they occur.

In this assay the test system is Mycobacterium tuberculosis. Description: Cornell - Phenotypic assay to identify agents that inhibit growth of Mycobacterium tuberculosis. In kind it is functional. Also noted: scale not given: direction of the effect not stated beside the values. The following applies: 10 mM as filed; unlikely as a test dose.
Regarding `O=C(NCc1ccco1)[C@H]1C[C@@H]2CCN(c3ncccn3)C[C@H]2O1.O=C(O)C(F)(F)F`, the “Percent Effect” value is given as 33.78%.
For the molecule `CC(=O)c1c(C)nn(CC(=O)Nc2ccc(F)cc2)c1C`, the “Percent Effect” value is listed as -30.72%.
As for `CC(C)CCCNC(=O)Nc1ccc(F)c(C(N)=O)c1`, the figure is -8.199%; as for `CCC1CCCCN1Cc1ncc(C(C)(C)C)o1` (centres undefined), -71.87%.
As for `CCn1cc(C(=O)NCc2csc(C3CC3)n2)c(C)n1`, the “Percent Effect” value is recorded as 26.12%.
Turning to `CC(=O)N1CCN(c2nc3c(cnn3C(C)(C)C)c(=O)[nH]2)CC1`, the “Percent Effect” value is given as 26.42%.
Consider `Cc1nc2c(c(NCc3cc4ccccc4s3)n1)CCNCC2`, for which the “Percent Effect” value was determined as 31.59%.
For the molecule `NS(=O)(=O)NCc1cc(-c2ccco2)n(CC(F)(F)F)n1`, the “Percent Effect” value was 5.494%.
As for `CC(C)C[C@@H]1N[C@H](C(=O)NC(C)C)Cc2c[nH]c3cccc1c23`, the figure is 22.96%; as for `Cc1noc(C)c1CN(C)Cc1csc(-c2ccc(C(C)C)cc2)n1`, 63.13%; as for `CC(C)CNC(=O)c1cc2c(s1)CCN2S(C)(=O)=O`, -19.48%.
In the case of `CC(Cn1cccn1)NCc1csc(-c2ccc(F)cc2)n1` (centres undefined) it was 35.16%.
On to `Cc1nc(-c2cc(C(=O)O)co2)cs1`, for which the “Percent Effect” value is 58.57%.
As to `Cn1ncc2c1NC(=O)CC2c1c(F)cccc1Cl` (centres undefined), the “Percent Effect” value is listed as 13.6%.
As for `CC(C)(NC(=O)c1coc(COc2cccc(F)c2)n1)C(N)=O`, the “Percent Effect” value was 8.84%.
In the case of `CCC(CO)NC(=O)Nc1ccc(OCC(F)(F)F)c(C)c1` (centres undefined), the “Percent Effect” value stood at -5.78%.
For `Cc1ccc(NC2CCN(C(=O)CCc3ccco3)CC2)nn1`, the “Percent Effect” value worked out at 9.645%.
On to `CC(C)n1nccc1NC(=O)CN1CCc2sccc2C1`, for which the “Percent Effect” value was 2.695%.
Turning to `CC(=O)c1ccc(N2CCCC(CO)(Cc3ccccc3C)C2)nc1` (centres undefined), the “Percent Effect” value is 13.02%.
As for `CN(C)c1nccc(C2CN(c3cnccn3)CCO2)n1` (centres undefined), the figure is -32.07%; as for `COCCN(Cc1ccccc1)Cc1nc(-c2ccsc2)no1`, 50.54%; as for `CCOc1ccc(NC(=O)NCCCN(C)S(C)(=O)=O)cc1C`, 30.17%.
Turning to `Cc1cc(=O)[nH]c(-n2nc(C)c(CCC(=O)NCc3cccs3)c2C)n1`, the “Percent Effect” value is recorded as 13.95%.
Regarding `Cc1ccoc1-c1nnc(CNCCn2cccn2)o1`, the “Percent Effect” value is recorded as -13.89%.
For `CCCN(C(=O)c1cccnc1)c1nc2c(s1)CCc1c-2cnn1C`, the “Percent Effect” value is on record as 30.71%.
Regarding `O=C(Cc1nc(-c2ccncc2)n[nH]1)N1CCOCC1`, the “Percent Effect” value is -3.393%.
As to `Cn1ccc(-c2cc(C(=O)N3CCOCC3)c3ccccn23)n1`, the “Percent Effect” value came out at -21.75%.
`CCN1c2ccc(-c3cncn3CC(=O)NC(C)(C)C)cc2CC1C.Cl` (centres undefined): the “Percent Effect” value is -3.554%.
As for `CCOc1cc(CN(C)CCCC#N)ccc1OC(F)F`, the figure is 7.532%.
Turning to `CCOCC(=O)Nc1nccn1Cc1ccccc1Cl`, the “Percent Effect” value is recorded as 48.83%.
Regarding `CC(C)N(CCNc1nc(C2CCCC2)nc2c1cnn2C)C(C)C`, the “Percent Effect” value came out at 95.65%.
As for `Cc1cc(NC(=O)NCc2nccn2C)ccc1OC(C)C`, the “Percent Effect” value was 35.97%.
As for `CC(C)C(NC(=O)N1CCN(c2ccc(Cl)cc2)CC1)C(=O)NC1CC1` (centres undefined), the figure is 93.48%; as for `Oc1ccc(Cl)cc1CNCc1ccccc1C(F)(F)F`, 6.779%; as for `COc1ccc(-c2nc(CN3CC(n4nc(C)cc4C)C3)no2)cc1`, 46.41%.
Regarding `Cc1cccc(NC(=O)[C@@H]2CCCN2Cc2ccc(C#N)cc2F)n1`, the “Percent Effect” value amounted to 12.34%.
Regarding `CCN1CCCc2cc(CN3CCc4c(nc(C)[nH]c4=O)C3)ccc21`, the “Percent Effect” value is reported as 3.807%.
In the case of `Cc1ccc(OCC(=O)NS(=O)(=O)Cc2ccccc2)cc1`, the “Percent Effect” value is 7.336%.
Consider `Cn1nccc1NCc1cc2cc(F)ccc2o1`, for which the “Percent Effect” value turned out to be -27.44%.
For the molecule `COCCCNC(=O)Nc1ncc(-c2cccc(OC)c2)n1CCOC`, the “Percent Effect” value is reported as 20.98%.
As for `c1ncc(CN2CC(Cc3nccc4cc[nH]c34)C2)cn1`, the “Percent Effect” value is 24.55%.
As for `CCc1cn[nH]c1C1CCN(c2cc(C)c3ccc(OC)cc3n2)CC1`, the figure is 2.528%; as for `CC(C)n1ccc(-c2cc(C(=O)N3CCCC3)c3ccccn23)n1`, 40.75%.
Turning to `CCn1cnnc1CNC(=O)c1cc(Cl)ccc1I`, the “Percent Effect” value was 10.82%.
Consider `c1cc2c(cc1CN1CCN(Cc3noc(C4CC4)n3)CC1)OCO2`, for which the “Percent Effect” value was determined as 10.54%.
Take `COc1cccc(CN2CCCCCC2c2sccc2C)c1O` (centres undefined): the “Percent Effect” value was determined as 53.6%.
As for `CCC(C)(C)NC(=O)c1nnn(-c2cccc3c2CCN(C)C3)c1C`, the figure is -0.0817%; as for `COC(=O)C(CCSC)NC(=O)Cc1c(C)nn(-c2ccccc2)c1C` (centres undefined), 87.19%.
Turning to `Cc1nnc(-c2cccc(C#N)c2)n1C1CCN(C(C)C)C1=O` (centres undefined), the “Percent Effect” value was 5.61%.
Turning to `C=Cn1ncc(CN2CCC(c3ncc(Cl)cc3S(C)(=O)=O)CC2)c1C`, the “Percent Effect” value is reported as 0.06604%.
In the case of `CC(C)Oc1cccc(-c2nc3c([nH]2)CCCNC3=O)c1`, the “Percent Effect” value is recorded as -4.933%.
As for `COCCNC(=O)c1cccnc1Sc1cc(OC)ccc1OC`, the figure is -23.48%; as for `CC(NCCn1c(=O)oc2ccccc21)c1ccccn1` (centres undefined), 11.05%.
As to `Cc1nn(C)cc1NC(=O)CC1CCN(C(=O)Cc2ccccc2)CC1`, the “Percent Effect” value came out at -9.652%.
In the case of `CSc1nc(O)c(Cc2ccccc2)c(=O)n1-c1ccccc1`, the “Percent Effect” value is reported as 18.81%.
On to `Cc1cccc(OCCN2CCC(c3ccnn3CCO)CC2)c1`, for which the “Percent Effect” value turned out to be -13.34%.
As to `Cc1cc(-c2ccnn2C)nc(C2CCN(S(C)(=O)=O)CC2)n1`, the “Percent Effect” value was 31.8%.
On to `CCN(CCn1c(=O)oc2ccccc21)CC1CCOCC1`, for which the “Percent Effect” value was determined as 48%.
Turning to `CC(C)CN1C[C@H]2CCN(C(=O)NC3CCCC3)CC[C@H]2S1(=O)=O`, the “Percent Effect” value is 15.88%.
On to `Nc1ncc(-c2ccc(F)cc2)c(C2CCCNC2)n1` (centres undefined), for which the “Percent Effect” value is given as 2.627%.
As to `N#Cc1ncn(CC(=O)Nc2cc(Cl)ccc2F)n1`, the “Percent Effect” value is given as 104.7%.
Turning to `CC(C)c1nn(C)c(N(C)C)c1CNCc1ccnn1C`, the “Percent Effect” value turned out to be 65.83%.
As for `O[C@@H]1C[C@H]2CN(Cc3ccsc3)[C@@H](Cc3ccccc3)CN2C1`, the “Percent Effect” value was found to be 57.45%.
As to `CCc1cc(C(=O)N2CCC(c3cc4ncccc4cn3)CC2)no1`, the “Percent Effect” value is -43.86%.
As for `O=C(c1cc(-c2cccs2)cs1)N1CCSCC1`, the “Percent Effect” value stood at 48.33%.
As to `CC(=O)Nc1nc(C(=O)NCc2ccc(N3CCCCC3)cc2)cs1`, the “Percent Effect” value is listed as -6.079%.
In the case of `Cc1c(C(=O)NC2CCCOC2)nnn1-c1ccccc1` (centres undefined), the “Percent Effect” value was -4.644%.
Regarding `O=C(CN1CCCC1Cn1cncn1)Nc1ccnn1C1CCCC1` (centres undefined), the “Percent Effect” value was determined as 39.34%.
Consider `Cc1noc(-c2cnc(NCC3CCCO3)nc2-c2ccco2)c1C` (centres undefined), for which the “Percent Effect” value is listed as 34.64%.
`COc1ncccc1CNCc1c(C(C)C)nn(C)c1OC`: the “Percent Effect” value is listed as 20.17%.
Take `Fc1ccc(NCc2ncc[nH]2)cc1Br`: the “Percent Effect” value is recorded as 55.27%.
As for `Cc1nccn1CCCn1cncc1-c1ccc2c(c1)CCCN2C.Cl`, the figure is 0.2069%.
As for `CCC(c1ccccc1)S(=O)(=O)CCO` (centres undefined), the “Percent Effect” value is reported as -20.37%.
On to `CCc1cnc(NC(=O)NC2CCN(C3CCCC3)CC2)s1`, for which the “Percent Effect” value was -3.242%.
`O=C(CSC1CCc2ccccc2NC1=O)NC1CC1` (centres undefined): the “Percent Effect” value stood at -0.1015%.
Consider `CCCN1C[C@H]2CC[C@@H]1CN(Cc1ccc(Cn3cccn3)cc1)C2`, for which the “Percent Effect” value was -2.42%.
As for `Cc1nn(C)c2c(=O)n(CC(=O)NCc3ccc(N(C)C)cc3)ccc12`, the “Percent Effect” value is 96.11%.
Turning to `COC(=O)c1cnc(C(=O)N(c2ccc(OC)c(F)c2)C(C)C)cn1`, the “Percent Effect” value came out at 77.94%.
Consider `CCc1c(O)nc(SCC(=O)Nc2ccccc2)n(C(C)CC)c1=O` (centres undefined), for which the “Percent Effect” value worked out at 65.15%.
Turning to `CC(NCc1cc(F)ccc1F)c1ccc(OCC(=O)NC2CC2)cc1` (centres undefined), the “Percent Effect” value was -52.24%.
Take `O=C(NCC(O)c1ccoc1)Nc1c(F)cccc1F` (centres undefined): the “Percent Effect” value came to 6.365%.
In the case of `O=C(C1CCOC1)N1C[C@@H]2CCN(C(=O)c3cscn3)[C@@H]2C1` (some centres undefined), the “Percent Effect” value came out at -35.62%.
`COc1cccc(CNC(=O)c2ccccc2-n2cnc(CN)c2)c1`: the “Percent Effect” value turned out to be -31.51%.
As for `CN(C)CCNCCC(c1ccccc1)C1CCOC(C)(C)C1.O=C(O)C(=O)O` (centres undefined), the figure is 21.42%.
As for `CN(C)C(=O)C1CN(Cc2ccc(C#N)cc2)c2ccccc2O1` (centres undefined), the “Percent Effect” value is given as 104.5%.
Consider `COc1ccc(CN2CCN(c3ncc(Cl)cn3)CC2)cc1`, for which the “Percent Effect” value worked out at 15.9%.
In the case of `CC(C)c1ncc2c(n1)CN(Cc1nc(-c3cccs3)no1)CC2` it was 53.42%.
Regarding `CCOCC(=O)N1CCCn2c(nnc2Cn2cccc2)C1`, the “Percent Effect” value is given as -5.462%.
Regarding `CC1=C(C#N)C(=O)NC(=O)/C1=C\c1c(C)nn(-c2ccc(C)cc2)c1O`, the “Percent Effect” value is listed as 24.62%.
Take `CCNC(=O)[C@@H]1C[C@@H](NC(=O)Cc2cc(C)no2)CN1Cc1ccsc1`: the “Percent Effect” value is given as -13.59%.
As for `Cc1noc(C)c1CN1C[C@@H](C(=O)O)[C@H](c2ccccc2)C1`, the figure is 23.54%; as for `CCc1cc(N(C)Cc2ccncn2)n2nccc2n1`, -22.97%.
For `O=C(Nc1ccc2c(c1)OCO2)N1CCN(CCn2ccnc2)CC1`, the “Percent Effect” value worked out at -27.6%.
On to `COc1ccc(N(c2ccccc2)c2ccc(C(=O)O)s2)cc1`, for which the “Percent Effect” value is 73.26%.
As for `O=C(O)C1(Oc2ccc3ccccc3c2)CCN(c2ncccn2)CC1`, the “Percent Effect” value is 20.42%.
Consider `Cc1ccc(CN2CCCC(c3cnccn3)C2)s1` (centres undefined), for which the “Percent Effect” value turned out to be 14.09%.
For the molecule `CSCCCN1CCN(c2ccc(Cl)cn2)CC1`, the “Percent Effect” value is given as 62.54%.
Regarding `CC1(C)CC(=O)c2cnc3nc(N4CCCC4)[nH]c(=O)c3c2C1`, the “Percent Effect” value is reported as 23.1%.
For `Cc1cc2c(=O)n(CC(=O)N3CCn4cccc4C3C(C)C)cnc2s1` (centres undefined), the “Percent Effect” value is given as 56.81%.
